# Screening results from PubChem.
# NR3A LBD binder = modulates the human NR3A ligand-binding domain; hit rate 2.5% among 340,000; Tm shift relative to glycine control, % at 25 µM; NR3A LBD differential scanning fluorimetry, Tm shift; 0% = protein alone, 100% = glycine-bound protein;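 active means melting temperature shift of at least 10% of the positive control shift, at one fixed dose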
# FAS TE block = blocks the thioesterase domain of human fatty acid synthase; P49327; recombinant FAS-TE, OMFH fluorogenic substrate, fluorescence endpoint; inhibition, % at 15 µM; hit rate 0.67% among 360,000;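 active means compounds whose normalised, plate-corrected inhibition of enzyme fluorescence in the single-dose primary screen is 50% or more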;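 further: 0% = DMSO with enzyme and 100% = substrate without enzyme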
# ADAM10 inh = inhibitors of human ADAM10 | hit rate 0.62% among 370,000 | recombinant ADAM10, EDANS/DABCYL FRET peptide cleavage, 3 h | inhibition, % at 7 µM;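 active means inhibition above a per-campaign cutoff equal to the mean of compounds falling between control-based bounds plus 3 SD, cut at about 20% in these data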;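 further: 0% = DMSO wells while the 100% control is not disclosed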
# ADAM17 inh = ADAM17 inhibition, QFRET primary screen; inhibition, % at 6.95 µM; hit rate 0.83% among 370,000; recombinant ADAM17, EDANS/DABCYL FRET peptide cleavage; P78536; AID 720648;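 active means inhibition above the mean of compounds lying between control limits plus 3 SD, set per campaign, cut at about 8.5% in these data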;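 further: 0% = DMSO-only wells as the low control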
# KLK7 zymogen act = activators of human kallikrein-7 zymogen; activation, % at 7 µM; purified proKLK7, EDANS-DABCYL substrate fluorescence; 100% is mature enzyme control, 0% vehicle; AID 652039; P49862; hit rate 0.9% among 370,000;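 active means activation above the mean of all tested compounds plus 3 SD, computed per campaign excluding outliers beyond control limits, cut at about 13% in these data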
# ADAM10 ctr = counter-screen for ADAM17 exosite inhibitors: inhibitors of human ADAM10; shares compounds with ADAM17 inh; recombinant ADAM10, EDANS/DABCYL FRET peptide cleavage, 3 h; inhibition, % at 6.95 µM; hit rate 47% among 2,900; AID 743256;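 active means mean inhibition over the triplicate runs exceeds the activity threshold set in the earlier primary screen, cut at about 20% in these data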;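 further: 0% = DMSO wells and 100% = marimastat wells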
# ADAM17 confirm = confirmation of inhibitors of human ADAM17; AID 743257; shares compounds with ADAM17 inh; inhibition, % at 6.95 µM; hit rate 65% among 2,900; recombinant ADAM17, EDANS/DABCYL QFRET peptide cleavage;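 active means mean inhibition across replicates above the hit cutoff set in the primary screen, cut at about 8.5% in these data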;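 further: 0% = DMSO wells and 100% = marimastat wells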
# Starred values were filed as active, the others as inactive; nt = no result given. In the library only some 4.6% were active in any assay of this set; here they are far more common.
SMILES,NR3A LBD binder,FAS TE block,ADAM10 inh,ADAM17 inh,KLK7 zymogen act,ADAM10 ctr,ADAM17 confirm
O=c1c2c(n3nnnc3n1Cc1ccc(Cl)cc1)-c1ccccc1CC21CCCC1,nt,nt,-7,-4,-1,nt,nt
CN(C)S(=O)(=O)c1cccc(C(=O)N/N=C\c2ccccc2)c1,nt,nt,-3,-2,0,nt,nt
Cc1ccc(N(CC(=O)Nc2ccccc2C(=O)NCc2ccco2)S(=O)(=O)c2ccccc2)cc1C,-1,28,4,-6,-4,nt,nt
O=[N+]([O-])c1cccc(-c2c(-c3ccccc3)ncc3ccc(F)cc23)c1,-5,25,4,11*,0,6,5
C[C@@H]1COc2cc(Br)ccc2S(=O)(=O)N1Cc1cn(CCC2OCCCO2)nn1,nt,nt,-9,-3,0,nt,nt
Cc1ccc2c(c1)C(CS(=O)(=O)NC1CCCC1)NC2 (stereo not given),nt,nt,-2,0,-1,nt,nt
CCn1c(-c2ccccc2Cl)nn(CC(=O)Nc2cc(Cl)ccc2Cl)c1=S,-1,3,7,12*,1,5,5
C=CC[C@H](CC(=O)N[C@H](CO)Cc1ccccc1)C(=O)N[C@H](COC(=O)[C@H](CC=C)CC(=O)OC(C)(C)C)Cc1c[nH]c2ccccc12,-8,8,18,11*,0,26*,13*
CC(C)(C)OC(=O)NCc1ccc(CNC(=O)c2[nH]cnc2C(=O)N[C@@H](Cc2ccccc2)C(=O)OCc2ccccc2)cc1,-7,17,16,12*,0,34*,20*
C[C@H]1COc2cc(N3CCSCC3)ccc2S(=O)(=O)N1C,nt,nt,-17,-7,-1,nt,nt
CN1CCN(C(c2ccccn2)c2cc(Cl)c3cccnc3c2O)CC1 (stereo not given),-3,-7,2,18*,0,43*,45*
COc1ccc(Nc2oc(COc3ccc(Cl)cc3)nc2C#N)cc1,2,28,26*,13*,0,31*,18*
COC(=O)Cc1ccccc1NS(=O)(=O)c1ccc(C)cc1,nt,nt,-4,-1,0,nt,nt
Cc1ccc(S(=O)(=O)N(C)C[C@@H]2Oc3ccc(NS(=O)(=O)c4ccccc4)cc3CC(=O)N([C@@H](C)CO)C[C@H]2C)cc1,2,49,14,10*,1,5,5
NC(N)=N/N=C/c1cc([N+](=O)[O-])ccc1O,1,-2,5,-1,-1,nt,nt
CC1=C2NC(N)=[N+](Cc3ccc4c(c3)OCO4)CC2n2c(=O)n(-c3ccccc3)c(=O)n2C1 (stereo not given),nt,nt,-4,-1,0,nt,nt
CCN(CC)S(=O)(=O)c1ccc2c(c1)nc(CCC(=O)Nc1ccc3c(c1)OCO3)n2CC,-4,-2,2,8.9*,1,-1,3
Cc1ccc(-c2[nH]nc(N)c2N=Nc2ccccc2C)cc1,44*,24,15,9.7*,0,25*,16*
CCCCN(C(=O)C1CC(=O)N(c2ccc(C)cc2)C1)c1c(N)n(CCC)c(=O)[nH]c1=O (stereo not given),-1,-5,-1,11*,0,-5,-2
O=C(NC1=N[C@@]2(C=C3CCCCC3n3c(=O)n(-c4ccccc4)c(=O)n32)CN1Cc1ccccc1)c1ccccc1 (stereo not given in full),nt,nt,9,2,0,nt,nt
CC(=O)c1ccccc1OCC(O)CN1CCN(C(c2ccccc2)c2ccccc2)CC1 (stereo not given),-3,22,11,11*,0,6,3
Cc1ccc2nc(SCC(=O)Nc3cccc(S(=O)(=O)N(C)C)c3)[nH]c2c1,-7,11,19,12*,0,12,11*
O=C(Nc1ccccc1)C1C2CCC3C(CCC21)C3(Cl)Cl (stereo not given),-1,3,13,8.8*,1,13,9.6*
CCN(CC)C1Oc2cc3c(cc2C(c2cc(OC)c(OC)c(OC)c2)C1C)OCO3 (stereo not given),2,13,9,9.9*,0,11,9.9*
Cc1nc2sc(C(=O)NC3CC3)c(N)c2c(C)c1Cl,nt,nt,-34,-9,4,nt,nt
SMILES,NR3A LBD binder,FAS TE block,ADAM10 inh,ADAM17 inh,KLK7 zymogen act,ADAM10 ctr,ADAM17 confirm
COc1ccc2cc(/C=N/O)c(Cl)nc2c1,1,-8,-140,-50,0,nt,nt
COCCNC(=S)Nc1ccc2nc(N3CCCC3)cc(C)c2c1,1,-7,-304,-103,12,nt,nt
CCC(C)[C@H](NC(=O)[C@H](Cc1ccccc1)NC(=O)OC(C)(C)C)C(=O)NCc1ccccc1Br (stereo not given in full),nt,nt,-10,-8,0,nt,nt
Nc1c(C(=O)NCC(O)c2ccccc2)cnn1-c1ccccc1 (stereo not given),nt,nt,-6,-1,0,nt,nt
Cc1cc(NC(=O)CCSc2ccccc2)ccc1Br,9,34,19,9.2*,0,22*,14*
CCOC(=O)C1=C(C)Nc2ccccc2N/C1=N\S(=O)(=O)c1ccc(Cl)cc1,-2,-6,0,12*,-1,4,5
O=C(COC(=O)C1CCN(S(=O)(=O)c2cccs2)CC1)Nc1ccccc1,-1,0,6,3,0,nt,nt
COc1ccc(N2CCN(S(=O)(=O)c3ccc(-c4cnc(C5CC5)o4)cc3)CC2)cc1,0,28,nt,nt,nt,nt,nt
COc1ccc(CN(C)C(=O)c2cc(-c3ccccc3)nc3ccc(C)cc23)c(OC)c1,nt,32,14,12*,1,3,5
Oc1ccc(C[C@H]2CNC(=S)N2C[C@H]2CCCN2C[C@H](Cc2ccccc2)N2C[C@H](Cc3ccc(O)cc3)N(CC3CCCCCC3)C2=S)cc1,nt,-57,9,6,-1,nt,nt
Cc1cc(C)cc(-n2c(SCC(=O)NCc3ccco3)nc3ccccc3c2=O)c1,-1,2,-1,10*,0,9,8.7*
Cc1cccc(-c2cccc3c4c([nH]c23)[C@@H]2C[C@H](N(C)C(=O)Nc3ccccc3C)[C@H]([C@H](C)O)C(=O)N2CC4)c1,nt,nt,-31,-9,0,nt,nt
CCOCCCn1c(SC(C(=O)Nc2cc(C)ccc2C)c2ccccc2)nnc1-c1ccc(Cl)cc1 (stereo not given),4,-4,-8,9.9*,0,2,6
N/C(=N\OC(=O)CC1CCCCC1)c1ccc([N+](=O)[O-])cc1,0,2,1,-1,0,nt,nt
CCOC(=O)c1c(C)[nH]c(C)c1C(=O)COC(=O)c1cc(OC)c(OC)cc1OC,-1,-4,-1,-3,0,nt,nt
COC(=O)[C@]12C[C@H](CC(=O)NCCCCc3ccccc3)C(=O)N(Cc3ccc4c(c3)OCO4)C1=C[C@H](COCc1ccccc1)O[C@@H]2C,nt,nt,11,3,1,nt,nt
O=C(Cn1c(-c2cncs2)nc2ccccc21)N1CCCCC1,nt,nt,-6,-4,0,nt,nt
